Compound activity deposited in PubChem by The Scripps Research Institute Molecular Screening Center.
Fam108B inh = Fam108B inhibition, counter-screen for RBBP9 inhibitors. recombinant Fam108B, FP-Rh probe fluorescence polarization. inhibition, % at 9.51 µM. 300,000 compounds, 0.33% hits. AID 1947;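 active = inhibition above the screen mean inhibition plus 3 SD, computed separately per campaign, cut at about 18% in these data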;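 also: inhibitors lower polarization as less probe binds the enzyme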
PAD4 inh = inhibitors of human PAD4 | Q9UM07 | recombinant PAD4, RCA probe fluorescence polarization | inhibition, % at 6.36 µM | 330,000 compounds, 0.41% hits;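 active = percent inhibition above a cutoff equal to the mean of all tested compounds plus 3 SD, cut at about 15% in these data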;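 also: 0% = PAD4 with RCA probe and DMSO and 100% = probe without PAD4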
LYPLA1 inh = counter-screen for PME1 inhibitors: inhibitors of human LYPLA1; recombinant LYPLA1, FP-Rh probe fluorescence polarization; O75608; inhibition, % at 5.9 µM; 320,000 compounds, 0.16% hits;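 active = inhibition above the mean of all tested compounds plus 3 SD, set per campaign, cut at about 14% in these data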;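 also: inhibitors block serine hydrolase probe labeling of LYPLA1 so polarization falls; 0% = enzyme with DMSO and 100% = wells lacking LYPLA1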
Target sequence (O75608 whole entry, looked up): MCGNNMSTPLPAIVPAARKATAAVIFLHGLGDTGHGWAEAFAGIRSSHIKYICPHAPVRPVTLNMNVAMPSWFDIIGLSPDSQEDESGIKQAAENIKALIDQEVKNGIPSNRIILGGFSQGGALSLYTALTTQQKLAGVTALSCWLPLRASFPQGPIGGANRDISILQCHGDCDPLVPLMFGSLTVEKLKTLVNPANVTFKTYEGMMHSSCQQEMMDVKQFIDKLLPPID
PME-1 inh = blocks human protein phosphatase methylesterase 1 | Q9Y570 | recombinant PME-1, FP-Rh probe fluorescence polarization | inhibition, % at 5.9 µM | 320,000 compounds, 0.53% hits;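 active = inhibition above the campaign mean of all compounds plus 3 SD, cut at about 26% in these data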;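 also: competitive labeling of PME-1 active site by serine hydrolase directed probe; 0% = PME-1 with DMSO and 100% = wells lacking PME-1 enzyme; inhibitors block probe labeling so polarization falls and inhibition rises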
GSTO1 counter = blocks human GSTO1 in RBBP9 counter-screen; P78417; recombinant GSTO1, activity-based probe fluorescence polarization; inhibition, % at 5.96 µM; 300,000 compounds, 1.1% hits; AID 1974;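 active = inhibition above the campaign mean inhibition plus 3 SD, cut at about 35% in these data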;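 also: 0% = GSTO1-1 with DMSO and 100% = wells lacking GSTO1-1 enzyme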
Target sequence (P78417 whole entry, looked up): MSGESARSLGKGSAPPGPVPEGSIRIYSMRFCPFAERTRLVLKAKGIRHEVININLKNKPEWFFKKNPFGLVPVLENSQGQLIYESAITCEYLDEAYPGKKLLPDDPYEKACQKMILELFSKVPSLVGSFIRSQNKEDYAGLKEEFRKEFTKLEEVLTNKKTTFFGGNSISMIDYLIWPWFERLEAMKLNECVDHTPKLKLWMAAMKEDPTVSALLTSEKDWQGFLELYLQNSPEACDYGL
LYPLA2 inh = blocks human lysophospholipase 2, a PME1 counter-screen | O95372 | recombinant LYPLA2, FP-Rh probe fluorescence polarization | inhibition, % at 5.9 µM | 320,000 compounds, 0.38% hits | AID 2177;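 active = inhibition above the screen-wide mean plus 3 SD, limit set per campaign, cut at about 26% in these data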;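 also: 0% = LYPLA2 with DMSO and 100% = wells lacking LYPLA2 enzyme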
Target sequence (O95372 whole entry, looked up): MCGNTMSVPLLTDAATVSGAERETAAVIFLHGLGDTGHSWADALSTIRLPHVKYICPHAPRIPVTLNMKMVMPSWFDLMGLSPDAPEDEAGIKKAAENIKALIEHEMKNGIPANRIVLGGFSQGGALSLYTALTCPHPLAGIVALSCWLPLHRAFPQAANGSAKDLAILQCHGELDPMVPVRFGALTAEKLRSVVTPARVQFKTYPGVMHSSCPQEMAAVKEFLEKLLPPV
GSTO1 confirm = confirmation of human GSTO1 inhibitors; shares compounds with GSTO1 counter; recombinant GSTO1, probe fluorescence polarization; inhibition, % at 5.96 µM; 2,400 compounds, 54% hits;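 active = inhibition above the primary screen's cutoff, its mean inhibition plus 3 SD, cut at about 35% in these data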;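 also: loss of polarization as inhibitors block binding of rhodamine sulfonate ester activity probe; 0% = GSTO1 with DMSO and 100% = wells lacking GSTO1 enzyme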
LYPLA1 confirm = counter-screen for PME1 inhibitors: confirmation of human LYPLA1 inhibitors; shares compounds with LYPLA1 inh; recombinant LYPLA1, FP-Rh probe fluorescence polarization; inhibition, % at 5.9 µM; 480 compounds, 69% hits;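 active = mean inhibition across replicates above the hit cutoff set in the primary screen, cut at about 15% in these data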;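 also: loss of FP-Rh probe labeling of LYPLA1 seen as lower polarization; 0% = LYPLA1 with DMSO and 100% = wells lacking LYPLA1 enzyme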
LYPLA2 conf = LYPLA2 (human) inhibition, confirmation counter-screen | shares compounds with LYPLA2 inh | recombinant LYPLA2, FP-Rh probe fluorescence polarization | inhibition, % at 5.9 µM | 1,100 compounds, 72% hits;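 active = mean inhibition across replicates above the hit cutoff set in the primary screen, cut at about 26% in these data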;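 also: blocked labeling of the enzyme by serine hydrolase FP-Rh probe lowers polarization; 0% = enzyme with DMSO and 100% = wells lacking LYPLA2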
PAD4 FP conf = PAD4 (human) inhibition, confirmed; shares compounds with PAD4 inh; recombinant PAD4, RCA probe fluorescence polarization; inhibition, % at 6.36 µM; 1,200 compounds, 28% hits; AID 488796;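 active = mean inhibition across replicates above the hit cutoff set by the earlier primary screen, cut at about 15% in these data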;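 also: inhibitors block active-site labeling by the probe so polarization falls; 0% = PAD4 with probe and DMSO and 100% = probe without PAD4 enzyme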
* = called active by the depositor; . = no result shown; ! = repeats disagree. Rows were chosen to be rich in hits. Some 1.8% of all compounds tested hit in one or more screens of this group.

SMILES | Fam108B inh | PAD4 inh | LYPLA1 inh | PME-1 inh | GSTO1 counter | LYPLA2 inh | GSTO1 confirm | PAD4 FP conf | others
O=c1cc(-c2ccc(Cl)cc2)[nH][nH]1 | -3 | 60* | 5 | 10 | 49* | 4 | 10 | -11
Cc1cc(N=Cc2c(O)ccc3cc(Br)ccc23)no1 | 3 | -5 | 0 | 5 | 46* | 0 | 23 | .
O=C(Nc1cccc2ncccc12)c1ccc(F)cc1 | 5 | 5 | -2 | -4 | 2 | 4 | . | .
CC(C)c1ccc(OCc2ccc(C(=O)N(C)C)o2)cc1 | -4 | -2 | 3 | 2 | -1 | -2 | . | .
CC(=O)N1CCn2c3c(c(=O)c4cc(C)ccc42)CCC31 (stereo not given) | 9 | 46* | 4 | 5 | 73* | 9 | 57* | -3
CC#CC#Cc1cccc(=O)o1 | 2 | 1 | 0 | -2 | 82* | -3 | 80* | .
CC1=NN(c2ccccc2)C(=O)/C1=C/c1cccc(C)c1 | 3 | 56* | -5 | -1 | 59* | 2 | 12 | 1
COc1ccc(C(=O)c2c(C(F)(F)F)oc3c2C(=O)c2ccccc2C3=O)cc1 | 7 | 30* | -3 | 12 | 63* | -3 | 66* | 22*
CCc1ccc(OCC(O)CN2CCN(c3ccccc3)CC2)cc1 (stereo not given) | 2 | -4 | 3 | -4 | -3 | 6 | . | .
CCCCCC#CCN1CCN(C23CC4CC(CC(C4)C2)C3)CC1 | . | -1 | 0 | -2 | . | 0 | . | .
CCCCCOC(=O)c1c(N)n(CCOC)c2nc3ccccc3nc12 | 10 | 26* | 0 | -1 | 65* | 5 | 18 | -10
CN(C)c1ccc(NC(=O)Oc2ccccc2)cc1 | 1 | 17* | 0 | 8 | 39* | 9 | 7 | -2
O=[N+]([O-])c1ccc(/C=N/Nc2ncccc2[N+](=O)[O-])s1 | 5 | 2 | -2 | 3 | 9 | 0 | . | .
CCOC(=O)CNC(=O)Cn1c(C)cc2ccccc2c1=O | -4 | -3 | 0 | 2 | 0 | 1 | . | .
S=C(NCCc1ccccc1)Nc1c(Cl)cccc1Cl | -2 | 2 | -4 | 1 | -3 | 2 | . | .
O=C(O)CSc1nc2ccccc2nc1Cc1ccccc1F | -5 | -9 | -3 | 2 | -1 | 0 | . | .
O=C1C=C(Nc2cccc3cccnc23)c2ccccc2C1=O | 9 | 34* | 5 | 10 | 77* | 4 | 58* | 54*
O=C1c2cccc3cccc(c23)C(=O)N1CCN1CCN(CC(O)COc2ccc3ccccc3c2)CC1 (stereo not given) | -8 | 1 | -4 | -5 | -7 | 19 | . | .
CCCCC(=Nc1ccc(N)cc1)C1=C(O)C(C(=O)OC)C(C)(C)CC1=O (stereo not given) | 13 | 75* | 23* | 41* | 86* | 28* | 3 | 2 | LYPLA1 confirm=3;LYPLA2 conf=5
COc1ccc(NC(=S)Nc2ccccc2)cc1 | -2 | 0 | -3 | -2 | 3 | 0 | . | .
O=C(CC1Nc2cccc3cccc(c23)NC1=O)Nc1ccccc1 (stereo not given) | 9 | 25* | -2 | 8 | 38* | -1 | 20 | 4
COC(=O)CC1=NC(=O)CS1 | 0 | -5 | -3 | -4 | 2 | 3 | . | .
Cc1[nH][nH]c(=O)c1C(c1c(C)[nH][nH]c1=O)c1cn(Cc2cccc3ccccc23)c2ccccc12 | 10 | 31* | -3 | 16 | 55* | 4 | 41* | 25*
COc1cccc(C(c2c(C)[nH]n(-c3ccccc3)c2=O)c2c(C)[nH]n(-c3ccccc3)c2=O)c1OC | 3 | 72* | 1 | 2 | 64* | 3 | 31 | 3
CC1=NN(c2ccc(F)cc2)C(=O)C1C(c1cccc(O)c1)c1c(C)[nH]n(-c2ccc(F)cc2)c1=O (stereo not given) | 9 | 69* | -1 | -3 | 58* | 4 | 36* | -8
SMILES | Fam108B inh | PAD4 inh | LYPLA1 inh | PME-1 inh | GSTO1 counter | LYPLA2 inh | GSTO1 confirm | PAD4 FP conf | others
Cc1nc(Cl)c(C(=O)NC(C)(C)C)c(C)c1Cl | 5 | 2 | 5 | 4 | 1 | 7 | . | .
O=C(CSc1n[nH]c(=O)[nH]c1=O)Nc1ccc2c(c1)C(=O)c1ccccc1C2=O | 12 | 1 | 14* | 8 | 61* | 16 | 78* | . | LYPLA1 confirm=5
O=C1CCCC2=C1C1(O)C(=O)c3ccccc3C1(O)O2 (stereo not given) | -2 | 45* | 4 | -10 | 70* | 4 | 68* | 33*
Nn1cnnc1N/N=C/c1ccc(Cl)c([N+](=O)[O-])c1 | -4 | 56* | -1 | -2 | 39* | -7 | 6 | -1
O=C(CCl)Nc1ccccc1Sc1ccc(Cl)cc1 | -3 | 7 | 0 | 2 | 90* | 8 | 94* | .
COc1ccc(-c2ncccc2OC(=O)C23CC4CC(CC(C4)C2)C3)cc1OC | 2 | 1 | 7 | -2 | -1 | 7 | . | .
COc1ccc(CCn2c(NCc3ccco3)nc3c2c(=O)[nH]c(=O)n3C)cc1 | 1 | 1 | 0 | 6 | 3 | 1 | . | .
Cc1ccccc1CSCC(=O)Nc1ccccc1Br | -4 | -2 | -3 | 3 | 0 | 2 | . | .
Oc1ccc2ccccc2c1C=Nc1ccc(N2CCOCC2)cc1 | -1 | 46* | -1 | 1 | 41* | -3 | 38* | 1
O=C(COC(=O)C1CCC1)Nc1cccc(S(=O)(=O)N2CCOCC2)c1 | -3 | -7 | 1 | 2 | 1 | 7 | . | .
Cc1cccc(OCC(=O)NNC(=O)c2ccc3nc[nH]c3c2)c1 | . | -5 | 1 | 3 | . | 7 | . | .
O=C(O)c1ccc(-n2nnc3ccccc32)c([N+](=O)[O-])c1 | -2 | 0 | 0 | 0 | -2 | 5 | . | .
CN1CC=C2C(C#N)=C(N)C(C#N)(C#N)C(CCc3ccccc3)C2C1 (stereo not given) | 2 | 2 | -1 | 3 | 2 | -2 | . | .
COC(=O)CCC(=O)OC1(C)C(=O)C=C2C=C(C3CC3)N(CCCOC(C)C)C=C2C1=O (stereo not given) | 8 | 30* | 2 | 4 | 59* | 5 | 15 | -7
